Laboratory results reported in PubChem BioAssay AID651558 (National Center for Advancing Translational Sciences (NCATS), 2012).
Out of some 1,200 compounds screened, about 480 (40%) were called active. Not shown: some 29% with an inconclusive outcome. Calls come from the whole dose curve; as a rule, active = well fitted inhibition curve with a large enough effect; inconclusive = small, poorly fitted or top-dose-only effect; inactive = no such curve, though single readings can be large or run the other way. Some of the results follow. Entries that show only a call come without a potency.

Experiment: qHTS Assay to Find Inhibitors of Chronic Active B-Cell Receptor Signaling: Hit Validation in Primary Screen; note: nearly all actives have a fitted effect of over 75% in size
Details: ABC-DLBCL IkB-luc/CBR ratio luminescence, 4 h; series mostly up to 46.1 µM
Method in brief: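 Concentration series (3 nM to 46 uM) tested on TMD8 cells induced with doxycycline for 4 h. Filter-corrected green (IkBa fusion) over red (unfused) luciferase signal; Data were normalised to 10 uM MG-132 and untreated cell wells.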
Potency is the fitted concentration of half-maximal effect.

Row | Structure (SMILES) | Potency
1 | COc1ccc(/C=N/NC(=O)c2[nH]c3ccc(Br)cc3c2-c2ccccc2)c(C(=O)O)c1OC | inactive
2 | Cc1cccc(OCCCN2C(=O)C(=O)c3cc(C)ccc32)c1 | inactive
3 | FC(F)(F)c1nnc2ccc(Cl)nn12 | inactive
4 | COc1ccc(NC(=S)N/N=C/c2ccc(F)c(F)c2)cc1 | inactive
5 | NC(=S)N=Nc1c(O)n(CCCl)c2ccccc12 | inactive
6 | C=CCOc1c(OC)cc(/C=N/Nc2cccc(C(=O)O)c2)c(Br)c1Br | 2.91 µM (active)
7 | CCCC(=O)Nc1ncnc2c1ncn2[C@@H]1O[C@@H]2COP(=O)(O)O[C@H]2[C@H]1OC(=O)CCC | inactive
8 | COc1ccc(CCNCC(O)COc2cccc(Br)c2)cc1 (stereo unspecified) | inactive
9 | CCN(CC)S(=O)(=O)c1ccc(N2CCOCC2)c(NC(=O)c2[nH]c(C)c(C(C)=O)c2C)c1 | inactive
10 | Fc1cccc2sc(Nc3nnc(-c4ccccc4)o3)nc12 | 0.13 µM (active)
11 | CCn1ncc(C2=NOC(C(=O)NCc3ccccc3)C2)c1C (stereo unspecified) | 18.4 µM (active)
12 | Cc1cn(-c2cccnc2)c(C)c1CNC[C@H]1O[C@@H](n2cnc3c(N)ncnc32)[C@H](O)[C@@H]1O | inactive
13 | O=C(Nc1ncc(Cc2ccc(SC(F)F)cc2)s1)c1ccccc1 | 18.4 µM (active)
14 | COc1ccc(/C=C2\CCc3ccccc3C2=O)cc1O | 13 µM (active)
15 | COc1cccc(CSc2nc3ccccc3cc2C=O)c1 | 2.59 µM (active)
16 | Cc1ccc(C(=O)c2cc([N+](=O)[O-])ccc2N2CCCCC2)cc1 | 2.31 µM (active)
17 | Cc1ccc(C)c(/C=N/NC(=S)NC(C)C)c1 | inactive
18 | CCCNS(=O)(=O)c1cccc(C(=O)OCc2cc(=O)oc3cc(OC)ccc23)c1 | 9.2 µM (active)
19 | Cc1ccc(/C(C#N)=C\c2ccc(N3CCOCC3)o2)cc1 | inactive
20 | Cc1cccc(NS(=O)(=O)c2ccc(C3CCCCC3)cc2)n1 | inactive
21 | O=C(/C=C/c1cccc(Cl)c1)c1nc2ccccc2[nH]1 | 20.6 µM (active)
22 | COc1ccc(N/C=C/C(=O)c2cc(OC)c(OC)c(OC)c2)cc1 | 7.31 µM (active)
23 | CCc1ccc(CCC(=O)Nc2sc3c(c2C#N)CCCC3)o1 | 5.8 µM (active)

Row | Structure (SMILES) | Potency
24 | CNC(=S)N/N=C(\C)c1cccc([N+](=O)[O-])c1 | inactive
25 | COc1ccc(C)cc1NS(=O)(=O)c1ccc(-c2cnc(C3CC3)o2)cc1 | 0.92 µM (active)
26 | COc1cc(-c2noc(C)c2-c2ccc(N(C)C)nc2)cc(OC)c1OC | 2.31 µM (active)
27 | N#Cc1c(NC(=O)/C=C/c2ccco2)sc2c1CCCC2 | 1.3 µM (active)
28 | N#C/C(=C\c1cn(Cc2ccc(F)cc2)c2ccccc12)C(=O)NCc1ccco1 | inactive
29 | Cc1cccc(C)c1NS(=O)(=O)c1ccc(-c2cnc(C3CC3)o2)cc1 | 0.291 µM (active)
30 | COCCOC(=O)c1[nH]c2c(c1C)C(=O)CC(c1ccccc1)C2 (stereo unspecified) | inactive
31 | COc1cc2c(c(OC)c1OC)C(c1ccc(C)cc1)CC(=O)O2 (stereo unspecified) | inactive
32 | CCN(CC)c1ccc2cc(-c3nc4ccccc4n3C)c(=O)oc2c1 | 0.58 µM (active)
33 | COc1ccc(Nc2nc(-c3c(C)nc4ncccn34)cs2)cc1 | 2.31 µM (active)
34 | C[C@]12CCC(=O)C=C1CC[C@@H]1[C@@H]2[C@@H](O)C[C@@]2(C)[C@H]1CC[C@]2(O)C(=O)CO | inactive
35 | C/C(=N\NC(=S)NCCc1ccccc1)c1cccc(Br)c1 | inactive
36 | CCCCn1c(=O)c(F)cn(Cc2ccc(OC)c([N+](=O)[O-])c2)c1=O | inactive
37 | CSc1ccc(COC(=O)c2cc([N+](=O)[O-])ccc2N2CCOCC2)cc1 | 0.58 µM (active)
38 | CC(/C=N/NC(=O)c1cc(-c2ccccc2)nc2ccccc12)=C\c1ccco1 | 5.8 µM (active)
39 | O=C(CSc1cccc[n+]1[O-])c1ccc(Cl)s1 | inactive
40 | Cc1ccc(S(=O)(=O)N(C)C[C@@H]2Oc3ccc(NC(=O)CCC(F)(F)F)cc3CC(=O)N([C@@H](C)CO)C[C@@H]2C)cc1 | 9.2 µM (active)
41 | CCN(CC)c1ccc(/C=N/NC(=S)NC)c(O)c1 | inactive
42 | Cc1ccc(S(=O)(=O)Nc2cccc3cccnc23)cc1 | 8.2 µM (active)
43 | O=[N+]([O-])c1ccccc1S(=O)(=O)Nc1cccc2cccnc12 | 13 µM (active)
44 | NC(=O)NC[C@@H]1CC[C@@H](Cc2ccc(-c3ccccc3)cc2)O1 | inactive
45 | CC(C)CCOc1ccc(CO[C@@H]2[C@H]3OC(C)(C)O[C@H]3O[C@@H]2C(O)CO)cc1 (stereo partly specified) | inactive
46 | COc1ccc(-c2noc(CSc3nc(N)c(-c4ccccc4)c(=O)[nH]3)n2)cc1OC | 7.31 µM (active)
